# In ChEMBL document CHEMBL1157539, “Thousands of chemical starting points for antimalarial lead identification” (Nature, 2010):
# System: HepG2
# Assay: GSK_TCMDC: Percent inhibition of human HepG2 cell line. Test compounds present at 10uM.
# Format: functional
row,Structure (SMILES),Inhibition [%]
1,Cc1nc(O)c2c(ccc3ccc(CNc4ccc(C(=O)N[C@@H](CCC(=O)O)C(=O)O)c(F)c4)cc32)n1,41
2,Cn1cccc1C(=O)NCC(CCNc1cc(=O)c2ccccc2[nH]1)NCc1cc(Br)cc(Br)c1 (centres undefined),0
3,CC(C)N(C(=O)CSc1nc2cc(Cl)ccc2c(=O)n1Cc1ccccc1)C(C)C,0
4,Br.CC1(C)N=C(N)N=C(N)N1OCc1cccc(C#N)c1,57
5,COc1ccc(NC(=O)c2ccc(C=Cc3ccc(C(F)(F)F)cc3)cc2)cc1N1CCN(C)CC1,46
6,Cc1cccc2nc(-c3ccc(-c4ccc(NC(=O)Nc5ccc(Cl)cc5)cc4)cc3)[nH]c12,52
7,O=C(O)C(F)(F)F.O=S(=O)(NC1CCN(c2ccnc3cc(Cl)ccc23)C1)c1ccc(F)cc1 (centres undefined),3
8,Cc1cc(N(C)C)nc(Nc2ccc(NC(=O)COc3ccccc3)cc2)n1,15
9,Cl.Oc1ccccc1Nc1nc(NCc2ccco2)c2ccccc2n1,0
10,Cl.Cn1cnc(-c2ccc3c(c2)CCN(CCC2CCC(NC(=O)/C=C/c4ccc(F)cc4)CC2)CC3)c1 (centres undefined),26
11,Cc1nc2ccc3nc(NC(=O)c4ccno4)sc3c2s1,6
12,CC(=O)O.CCC[C@@H]([C@@H](CC1CCCCC1)C(=O)N[C@H](C(=O)Nc1nccc(N)n1)C(C)(C)C)N(O)C=O,25
13,COc1nc2c(CCN3CCC(NCc4ccc5c(c4)NC(=O)CO5)CC3)c(Cl)cnc2cc1F.Cl,15
14,COc1cccc(N(CCCN2C(=O)c3cccc4cccc(c34)C2=O)C(=O)c2ccccc2C)c1,20
